# Experimental data published in PubChem BioAssay (NCATS).
# Records with an inconclusive call do not appear. A number with no mark means an inactive call. Activity calls are given as the source filed them. The call rests on the fitted dose curve; in most records, active means well fitted inhibition curve with a large enough effect; inconclusive means small, poorly fitted or top-dose-only effect; inactive means flat fitted curve, though single readings scatter.
# Assays:
# Test in all cases: Cytotoxic Profiling of Annotated Libraries Using Quantitative High-Throughput Screening (AID 1296008); further: nearly all actives have a fitted effect of over 60% in size
# Conditions in all cases: Five cell lines viability, CellTiter-Glo ATP luminescence, 48-72 h; max response: active compounds read low
# [1] = system: CRL-7250
# How it was run: (§1)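 Compounds were pin-transferred onto cells and incubated 48 or 72 hr at 37 degree Celsius, 95% humidity. CellTiter-Glo was added, plates sat 10 min at room temperature, then ATP-coupled luminescence was imaged as the viability read-out.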
# [2] = system: HEK293
# How it was run: as §1
# [3] = system: HaCat
# How it was run: as §1
# [4] = system: KB-3-1
# How it was run: as §1
# [5] = system: NIH3T3
# How it was run: as §1
# On the % scale 0 is the no-effect control and ±100 the full control effect; potency means the concentration at half of the fitted maximal effect.
compound,measurement,setting,value
C[C@@H]1O[C@@H](O[C@H]2[C@H](OC(=O)[C@]34CCC(C)(C)C[C@H]3C3=CCC5[C@@]6(C)CC[C@H](O[C@@H]7O[C@H](C(=O)O)[C@@H](O)[C@H](O)[C@H]7O[C@@H]7O[C@H](CO)[C@H](O)[C@H](O)[C@H]7O)[C@@](C)(C=O)C6CC[C@@]5(C)[C@]3(C)C[C@H]4O)O[C@H](C)[C@H](O[C@@H]3O[C@H](C)[C@H](O)[C@H](O)[C@H]3O)[C@@H]2O)[C@H](O)[C@H](O)[C@H]1O[C@@H]1OC[C@@H](O)[C@H](O[C@@H]2O[C@H](CO)[C@@H](O)[C@H](O)[C@H]2O)[C@H]1O (stereo not given in full),max response,[1],-5.26%
same,max response,[2],-75.9%
same,max response,[3],-0.834%
same,max response,[4],9.53%
same,max response,[5],3.95%
C[C@H]1CC[C@@]2(OC1)O[C@H]1CC3C4CC[C@H]5C[C@@H](O)[C@H](O)C[C@]5(C)C4=CC(=O)[C@]3(C)[C@H]1[C@@H]2C (stereo not given in full),max response,[1],-0.885%
same,max response,[2],-6.34%
same,max response,[3],-0.134%
same,max response,[4],0.923%
same,max response,[5],-10.8%
O=C(O[C@H]1[C@@H]2C[C@@H]3OC[C@](O)([C@@H]1Cl)[C@H]2C(O[C@@H]1O[C@H](CO)[C@@H](O)[C@H](O)[C@H]1O)O3)c1ccc(O)c(O)c1 (stereo not given in full),max response,[1],-7.93%
same,max response,[2],-2.09%
same,max response,[3],-10.7%
same,max response,[4],6.86%
same,max response,[5],3.52%
Cc1cccc(S(=O)(=O)N2CCC[C@@H]2CCN2CCC(C)CC2)c1,max response,[1],-2.64%
same,max response,[2],-20.7%
same,max response,[3],-28.1%
same,max response,[4],-9.32%
same,max response,[5],-11.7%
CC(C)(O)/C=C/C1=CC(=O)[C@@](C)(O)C[C@H]1O,max response,[1],-5.51%
same,max response,[2],-6.16%
same,max response,[3],4.28%
same,max response,[4],7.85%
same,max response,[5],-2.07%
CC1CCC2C(C(=O)O)=COC(O[C@@H]3O[C@H](CO)[C@@H](O)[C@H](O)[C@H]3O)C12 (stereo not given in full),max response,[1],-11.5%
same,max response,[2],-3.47%
same,max response,[3],-2.91%
same,max response,[4],-9.1%
same,max response,[5],-1.59%
CC1(C(=O)O)CCCC2(C)C3CCC4CC3(CCC12)CC4=O (stereo not given),max response,[1],-1.87%
same,max response,[2],0.827%
same,max response,[3],2.83%
same,max response,[4],-1.11%
same,max response,[5],-6.02%
COC(=O)C1=COC(OC2OC(CO)C(O)C(O)C2O)C2C1C=CC2(O)CO (stereo not given),outcome,[1],inactive
same,max response,[2],-11.3%
same,max response,[3],-21.5%
same,outcome,[4],inactive
same,max response,[5],3.54%
CC(=O)NC1C(OC(C)(C)C2CCC3(C)C=C(C4CCC5C4(C)CC(O)C4OC(C(C)(C)O)CCC45C)CCC3O2)OC(CO)C(O)C1O (stereo not given),max response,[1],0.702%
same,max response,[2],-2.64%
same,max response,[3],3.68%
same,max response,[4],-23.5%
same,max response,[5],-10.4%
C=C(CO)C12OC1C1(C)C(=CC2=O)C(O)C(O)CC1C (stereo not given),max response,[1],-0.172%
same,max response,[2],-0.602%
same,max response,[3],-9.32%
same,max response,[4],3.94%
same,max response,[5],-6.8%
OC[C@H]1O[C@@H](OC(CCCCc2ccc(O)cc2)CCc2ccc(O)cc2)[C@H](O)[C@@H](O)[C@@H]1O (stereo not given in full),max response,[1],-35.2%
same,max response,[2],-49.4%
same,max response,[3],-20.5%
same,outcome,[4],inactive
same,max response,[5],-27.4%
CC1(C)CC[C@]2(C(=O)O[C@@H]3O[C@H](CO[C@@H]4O[C@H](CO)[C@@H](O)[C@H](O)[C@H]4O[C@@H]4O[C@H](CO)[C@H](O)[C@H](O)[C@H]4O)[C@@H](O)[C@H](O[C@@H]4O[C@H](CO)[C@@H](O)[C@H](O)[C@H]4O)[C@H]3O)CC[C@]3(C)C(=CCC4[C@@]5(C)CC[C@H](O[C@@H]6OC[C@@H](O)[C@H](O)[C@H]6O)[C@@](C)(C(=O)O)C5CC[C@]43C)[C@@H]2C1 (stereo not given in full),max response,[1],-1.09%
same,max response,[2],2.33%
same,max response,[3],-16.1%
same,max response,[4],4.92%
same,max response,[5],1%
C[C@@H]1O[C@@H](O[C@@H]2[C@@H](O)[C@H](O[C@H]3[C@H](O[C@H]4CC[C@@]5(C)C(CC[C@]6(C)C5CC=C5[C@@H]7CC(C)(C)CC[C@]7(C(=O)O[C@@H]7O[C@H](CO)[C@@H](O)[C@H](O)[C@H]7O[C@@H]7O[C@@H](C)[C@H](O[C@@H]8O[C@@H](C)[C@H](O)[C@@H](O)[C@H]8O)[C@@H](O)[C@H]7O)CC[C@]56C)[C@@]4(C)CO)O[C@H](C(=O)O)[C@@H](O)[C@@H]3O)O[C@H](CO)[C@H]2O)[C@H](O)[C@H](O)[C@H]1O (stereo not given in full),outcome,[1],inactive
same,max response,[2],-2.3%
same,max response,[3],4.58%
same,max response,[4],5.11%
same,max response,[5],2.85%
C/C(=C/CO)CC[C@@H]1[C@@](C)(O)CCC2C(C)(C)CCC[C@]21C (stereo not given in full),max response,[1],1.57%
same,max response,[2],4.02%
same,max response,[3],0.603%
same,max response,[4],5.46%
same,max response,[5],-10.9%
O=C1N=C(N2CCOCC2)CN1c1ccc(Cl)cc1,max response,[1],-3.02%
same,max response,[2],-16.9%
same,max response,[3],-30.2%
same,max response,[4],2.82%
same,max response,[5],-0.0852%
C[C@@H]1O[C@@H](O[C@H]2[C@H](O)[C@@H](O)[C@H](OC[C@H]3O[C@@H](OC(=O)[C@]45CCC(C)(C)C[C@H]4C4=CCC6[C@@]7(C)CC[C@H](O[C@@H]8OC[C@H](O)[C@H](O[C@@H]9O[C@H](CO)[C@@H](O)[C@H](O)[C@H]9O)[C@H]8O)[C@@](C)(CO)C7CC[C@@]6(C)[C@]4(C)CC5)[C@H](O)[C@@H](O)[C@@H]3O)O[C@@H]2CO)[C@H](O)[C@H](O)[C@H]1O (stereo not given in full),outcome,[1],inactive
same,max response,[2],-14.9%
same,max response,[3],-0.978%
same,max response,[4],8.88%
same,max response,[5],-6.93%
CC1(C)CC2C(O)c3cocc3CC(C)(O)C2C1 (stereo not given),max response,[1],0.847%
same,max response,[2],3.14%
same,max response,[3],-7.3%
same,max response,[4],5.78%
same,max response,[5],2.81%
CCC(=O)O[C@H]1C(C)(C)[C@H]([C@@H](O)C(=O)OC)[C@]2(C)C(=O)[C@@]1(O)[C@H]1O[C@]13C1CC(=O)O[C@@H](c4ccoc4)[C@]1(C)CCC32 (stereo not given in full),max response,[1],0.287%
same,max response,[2],-1.59%
same,max response,[3],-11.6%
same,max response,[4],-4.09%
same,max response,[5],-25.4%
C=C1C(=O)O[C@H]2[C@H]1CC/C(C)=C/CC[C@@]1(C)O[C@@H]21,max response,[1],-15.8%
same,max response,[2],-18.1%
same,max response,[3],-3.65%
same,max response,[4],-4.28%
same,max response,[5],0.479%
C=C1C[C@]23C[C@H]1CC[C@H]2C1=C[C@H]2OC(=O)[C@@](C)([C@H]1[C@@H]3C(=O)O)[C@H]2O,max response,[1],2.1%
same,max response,[2],4.48%
same,max response,[3],1.41%
same,outcome,[4],inactive
same,max response,[5],3.03%
COc1cc(C(=O)OC[C@@]2(O)CO[C@@H](O[C@H]3[C@H](Oc4ccc(C(=O)O)cc4OC)O[C@H](CO)[C@@H](O)[C@@H]3O)[C@@H]2O)ccc1O,max response,[1],-0.15%
same,max response,[2],-19.1%
same,max response,[3],1.78%
same,outcome,[4],inactive
same,max response,[5],3.57%
CC(C)=CCC[C@](C)(O[C@@H]1O[C@H](CO[C@@H]2O[C@H](CO)[C@@H](O)[C@H](O)[C@H]2O)[C@@H](O)[C@H](O)[C@H]1O)C1CC[C@]2(C)[C@@H]1[C@H](O)CC1[C@@]3(C)CC[C@H](O[C@@H]4O[C@H](CO)[C@@H](O)[C@H](O)[C@H]4O[C@@H]4O[C@H](CO)[C@@H](O)[C@H](O)[C@H]4O)C(C)(C)[C@@H]3CC[C@]12C (stereo not given in full),max response,[1],-3.43%
same,max response,[2],0.0713%
same,max response,[3],3.42%
same,max response,[4],-1.36%
same,max response,[5],4.71%
COc1c(C)c(OCC(O)C(C)(C)O)cc2c1COC2=O (stereo not given),max response,[1],4.27%
same,max response,[2],-24.2%
same,max response,[3],-8.24%
same,outcome,[4],inactive
same,max response,[5],-1.75%
CC(C)(O)/C=C/CC(C)(O)C1C(O)CC2(C)C3CCC4C(C)(C)C(=O)CCC4(C)C3CCC12C (stereo not given),max response,[1],-2.19%
same,max response,[2],1.96%
same,max response,[3],-10.7%
same,outcome,[4],inactive
same,max response,[5],-0.144%
COc1cc(/C=C/CO)cc(OC)c1O[C@@H]1O[C@H](CO[C@@H]2O[C@H](CO)[C@@H](O)[C@H](O)[C@H]2O)[C@@H](O)[C@H](O)[C@H]1O,max response,[1],3.07%
same,max response,[2],1.54%
same,max response,[3],4.69%
same,max response,[4],9.56%
same,max response,[5],-3.2%
Cc1onc(C(=O)N2CCN(C(c3ccc(Cl)cc3)c3ccc(Cl)cc3)CC2)c1[N+](=O)[O-],Potency,[1],0.58 µM (active)
same,Potency,[2],820 nM (active)
same,max response,[3],0.662%
same,max response,[4],-21.9%
same,Potency,[5],0.731 µM (active)
CCn1cc(NC(=S)Nc2cc(Cl)ccc2OC)c(C(N)=O)n1,max response,[1],-6.99%
same,max response,[2],-2.95%
same,max response,[3],-0.793%
same,outcome,[4],inactive
same,max response,[5],-1.95%
Cc1cc(C(N)=O)ccc1-n1c(CCC(=O)O)ccc1-c1ccc(-n2ccnc2)cc1,max response,[1],1.88%
same,max response,[2],-3.97%
same,max response,[3],-1.63%
same,max response,[4],7.2%
same,max response,[5],-2.74%
CC1(C)CC[C@]2(C(=O)O[C@@H]3O[C@H](CO)[C@@H](O)[C@H](O)[C@H]3O)CC[C@]3(C)C(=CCC4[C@@]5(C)C[C@@H](O)[C@H](O)[C@@](C)(CO)C5CC[C@]43C)C2[C@@H]1O (stereo not given in full),max response,[1],1.08%
same,max response,[2],-3.93%
same,max response,[3],-9.78%
same,outcome,[4],inactive
same,max response,[5],2.98%
Cc1cc(C)cc(C(=O)NOCCCCCC(=O)NO)c1,Potency,[1],8.2 µM (active)
same,Potency,[2],1640 nM (active)
same,Potency,[3],1.84 µM (active)
same,Potency,[4],2.06 µM (active)
same,Potency,[5],5.8 µM (active)
